# Assay results: PubChem BioAssay (NCATS)
# Values joined by “and” are separate entries in the source; they are usually repeats but may differ in a detail not shown here. Equal values may be shown once. Records with an inconclusive call do not appear. Where a call stands in place of a potency, no number is given. Active and inactive are the calls of the source. Unless noted, calls come from the whole dose curve; as a rule, active = well fitted curve in the direction sought with a large enough effect; inconclusive = small, poorly fitted or top-dose-only effect, or another doubt; inactive = no such curve, though single readings can be large; an effect the other way counts as inactive or inconclusive.
# Experiments:
# [1] = qHTS Assay for Lipid Storage Modulators (AID 1519; calls by dose curve); conditions: Drosophila S3 cells, BODIPY lipid droplet/cell ratio, laser cytometry, cells loaded with oleic acid
# In short: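 Cells seeded at 5,000 per well were treated with compounds over a concentration series and loaded with oleic acid (400 uM, as added). Lipid droplet fluorescence (488 nm excitation, 500-530 nm channel) was read by laser-scanning cytometry and normalized to 20 uM Triacsin C.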
# [2] = target: Ubiquitin carboxyl-terminal hydrolase 1 (Homo sapiens) (UniProt O94782); assay: Inhibitors of USP1/UAF1: Pilot qHTS (AID 504865); conditions: purified USP1/UAF1, Ub-rhodamine cleavage fluorescence; series mostly up to 114 µM; note: nearly all actives have a fitted effect of over 35% in size; note: potency is the fitted concentration of half-maximal effect;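 for activity change, negative = inhibition: rhodamine fluorescence freed from ubiquitin-rhodamine substrate followed over time; top concentration of the series differs between compounds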
# Sequence of Ubiquitin carboxyl-terminal hydrolase 1 (Homo sapiens) (O94782 whole entry, looked up): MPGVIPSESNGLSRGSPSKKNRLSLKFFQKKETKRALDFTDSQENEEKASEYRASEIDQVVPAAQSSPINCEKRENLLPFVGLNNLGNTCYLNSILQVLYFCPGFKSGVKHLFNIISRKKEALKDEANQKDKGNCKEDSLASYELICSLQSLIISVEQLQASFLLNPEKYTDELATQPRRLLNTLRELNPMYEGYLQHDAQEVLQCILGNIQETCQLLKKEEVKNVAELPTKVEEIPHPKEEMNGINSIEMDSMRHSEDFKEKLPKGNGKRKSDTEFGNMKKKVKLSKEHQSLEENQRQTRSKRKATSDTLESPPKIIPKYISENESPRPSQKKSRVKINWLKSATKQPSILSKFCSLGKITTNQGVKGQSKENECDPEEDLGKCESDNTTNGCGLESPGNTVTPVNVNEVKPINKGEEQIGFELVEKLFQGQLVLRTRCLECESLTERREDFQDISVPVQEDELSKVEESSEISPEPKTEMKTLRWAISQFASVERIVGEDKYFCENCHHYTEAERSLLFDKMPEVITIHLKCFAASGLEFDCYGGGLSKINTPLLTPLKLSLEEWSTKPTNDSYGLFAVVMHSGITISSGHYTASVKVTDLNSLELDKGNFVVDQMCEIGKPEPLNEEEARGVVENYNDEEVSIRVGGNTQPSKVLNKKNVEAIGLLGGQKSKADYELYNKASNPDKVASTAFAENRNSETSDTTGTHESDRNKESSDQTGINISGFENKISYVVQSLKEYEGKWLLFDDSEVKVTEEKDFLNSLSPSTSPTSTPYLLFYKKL
# In short: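 Enzyme-free wells gave the negative control, while test wells held 1nM USP1/UAF1 preincubated with compound for 15 min at room temperature. Ub-Rho at 150nM final started the reaction, and fluorescence at 480/540 nm was recorded kinetically.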
# [3] = target: Luciferin 4-monooxygenase (Photinus pyralis) (UniProt P08659); assay: Biochemical firefly luciferase enzyme assay for NPC (AID 624030);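 note: purified P. pyralis luciferase at 10 nM with luciferin and ATP substrate; nearly all actives have a fitted effect of over 70% in size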; conditions: purified P. pyralis luciferase, luminescence, 5 min; series mostly up to 24.9 µM
# Sequence of Luciferin 4-monooxygenase (Photinus pyralis) (P08659 whole entry, looked up): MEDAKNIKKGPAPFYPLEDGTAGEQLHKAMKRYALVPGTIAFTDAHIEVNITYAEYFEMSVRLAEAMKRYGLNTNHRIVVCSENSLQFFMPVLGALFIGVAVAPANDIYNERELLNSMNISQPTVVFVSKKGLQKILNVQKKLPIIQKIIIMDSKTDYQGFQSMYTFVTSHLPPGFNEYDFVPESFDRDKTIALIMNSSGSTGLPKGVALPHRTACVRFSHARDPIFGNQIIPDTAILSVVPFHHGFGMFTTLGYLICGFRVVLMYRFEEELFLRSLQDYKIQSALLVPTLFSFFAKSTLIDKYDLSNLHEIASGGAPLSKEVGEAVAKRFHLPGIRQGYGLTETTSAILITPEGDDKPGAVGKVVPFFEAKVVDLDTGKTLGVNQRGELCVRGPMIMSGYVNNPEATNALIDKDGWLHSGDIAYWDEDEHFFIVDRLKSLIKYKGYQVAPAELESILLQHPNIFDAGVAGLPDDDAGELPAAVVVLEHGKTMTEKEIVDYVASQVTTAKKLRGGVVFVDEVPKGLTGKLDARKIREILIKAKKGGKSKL
# In short: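 Counter-screen for direct inhibition of the luciferase enzyme by approved-drug library compounds, run at 10 nM enzyme in 50 mM Tris acetate (final). Luminescence was read within 5 min of enzyme-buffer addition and normalized to PTC124 versus DMSO (0%).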
# [4] = S16 Schwann cell PMP22 intronic element beta-lactamase assay (AID 624044; calls by dose curve; note: nearly all actives have a fitted effect of over 15% in size); conditions: S16 rat Schwann cells, PMP22 element beta-lactamase FRET, 24 h; series mostly up to 17.1 µM
# In short: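 Beta-lactamase reporter under a PMP22 intronic regulatory element in stable S16 rat Schwann cells; 24 h compound exposure. 460 nm blue signal normalized between DMSO (0%) and potassium clavulanate, with 535 nm FRET tracking viability; curves classed by r2 and response.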
# [5] = qHTS profiling for inhibitors of Plasmodium falciparum proliferation (AID 504749); note: nearly all actives have a fitted effect of over 60% in size; conditions: P. falciparum in erythrocytes, SYBR Green DNA, 72 h
# In short: (§1)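 Fluorescence of SYBR Green-bound parasite DNA, read at 485/535 nm, served as the growth measure. Infected erythrocytes were cultured with compound 72 h; artemisinin (0.29 uM) and DMSO wells defined the normalization range.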
# C2A = assay: as above; conditions: P. falciparum in erythrocytes, SYBR Green DNA, 72 h; series mostly up to 12.8 µM
# In short: as §1
# CP191 = assay: as above; conditions: P. falciparum in erythrocytes, SYBR Green DNA, 72 h; series mostly up to 12.8 µM
# In short: as §1
# CP201 = assay: as above; conditions: P. falciparum in erythrocytes, SYBR Green DNA, 72 h; series mostly up to 12.8 µM
# In short: as §1
# CP238 = assay: as above; conditions: P. falciparum in erythrocytes, SYBR Green DNA, 72 h; series mostly up to 12.8 µM
# In short: as §1
# CP262 = assay: as above; conditions: P. falciparum in erythrocytes, SYBR Green DNA, 72 h; series mostly up to 12.8 µM
# In short: as §1
# CP268 = assay: as above; conditions: P. falciparum in erythrocytes, SYBR Green DNA, 72 h; series mostly up to 12.8 µM
# In short: as §1
# CP315 = assay: as above; conditions: P. falciparum in erythrocytes, SYBR Green DNA, 72 h; series mostly up to 12.8 µM
# In short: as §1
# DFO2036 = assay: as above; conditions: P. falciparum in erythrocytes, SYBR Green DNA, 72 h; series mostly up to 12.8 µM
# In short: as §1
# ECU = assay: as above; conditions: P. falciparum in erythrocytes, SYBR Green DNA, 72 h; series mostly up to 12.8 µM
# In short: as §1
# FAB9 = assay: as above; conditions: P. falciparum in erythrocytes, SYBR Green DNA, 72 h; series mostly up to 12.8 µM
# In short: as §1
# PC15 = assay: as above; conditions: P. falciparum in erythrocytes, SYBR Green DNA, 72 h; series mostly up to 12.8 µM
# In short: as §1
# PC49 = assay: as above; conditions: P. falciparum in erythrocytes, SYBR Green DNA, 72 h; series mostly up to 12.8 µM
# In short: as §1
# [6] = target: Cytochrome P450 3A4 (Homo sapiens) (UniProt P08684); assay: qHTS Assay for Inhibitors and Substrates of Cytochrome P450 3A4 (AID 884); conditions: recombinant CYP3A4, Luciferin-PPXE luminescence; series mostly up to 57.1 µM; note: potency is the fitted concentration of half-maximal effect; nearly all actives have a fitted effect of over 50% in size
# Sequence of Cytochrome P450 3A4 (Homo sapiens) (P08684 whole entry, looked up): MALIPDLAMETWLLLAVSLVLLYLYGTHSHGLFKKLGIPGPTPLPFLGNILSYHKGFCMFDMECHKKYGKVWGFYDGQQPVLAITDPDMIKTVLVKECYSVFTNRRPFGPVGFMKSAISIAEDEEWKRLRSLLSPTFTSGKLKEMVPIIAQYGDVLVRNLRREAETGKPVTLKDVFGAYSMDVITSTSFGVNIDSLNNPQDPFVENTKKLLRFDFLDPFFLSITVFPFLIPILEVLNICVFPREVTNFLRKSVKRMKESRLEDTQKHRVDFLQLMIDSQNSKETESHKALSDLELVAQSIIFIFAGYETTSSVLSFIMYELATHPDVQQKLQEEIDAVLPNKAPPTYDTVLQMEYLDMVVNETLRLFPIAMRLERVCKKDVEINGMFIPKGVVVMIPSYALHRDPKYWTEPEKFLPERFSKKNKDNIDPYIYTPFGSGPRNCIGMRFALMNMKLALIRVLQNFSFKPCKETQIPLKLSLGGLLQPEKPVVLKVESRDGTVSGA
# In short: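 Luminescent readout of luciferin produced by CYP3A4 (20 nM) dealkylation of Luciferin-PPXE, 25 uM (its KM). NADPH-driven reaction ran 60 min at RT after 10 min compound preincubation; data scaled to 57 uM ketoconazole as 100% inhibition.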
# [7] = Confirmation and Secondary Assay for Modulators of Hemoglobin Beta Chain Splicing at IVS2 654 locus (AID 910); conditions: HeLa EGFP-654 splicing reporter, GFP fluorescence, 48 h; series mostly up to 46.1 µM;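 note: per-well total GFP intensity by laser scanning cytometry after 2-day treatment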
# In short: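 HeLa cells stably carrying EGFP interrupted by mutant beta-globin IVS2-654 intron (CMV-driven) were treated with compound for 2 days at 37C; corrected splicing was scored as total peak GFP intensity per well (488 nm excitation, 500-520 nm emission).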
# [8] = Confirmation and Secondary Assay for Modulators of Hemoglobin Beta Chain Splicing at IVS2 705 locus (AID 930); conditions: HeLa EGFP-705 splicing reporter, GFP fluorescence, 48 h; series mostly up to 46.1 µM;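 note: HeLa cells stably expressing the EGFP-705 splicing reporter; GFP fluorescence per well restored by corrected splicing of the IVS2-705 intron in EGFP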
# In short: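 HeLa IVS2-705 EGFP reporter cells, 500/well, compound 2 d at 37C; correct splicing yields fluorescent EGFP. Control: 500 nM antisense PNA. Read-out: total peak GFP intensity.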
# [9] = measured here: cell count channel max response
# [10] = measured here: lipid channel max response
# [11] = at 12.8 µM (top of the series), parasite line A
compound,measurement,setting,value
c1ccc2c(c1)CCCc1cc(NCCN3CCOCC3)nnc1-2,"activity change, negative = inhibition",[1]; at 25.7 µM (top of the series),-1.57% (inactive)
same,max response,[1]; [9],0.476%
same,max response,[1]; [10],-2.33%
same,Potency,[2],inactive
O[C@@](CCN1CCCCC1)(c1ccccc1)[C@@H]1C[C@H]2C=C[C@@H]1C2,"activity change, negative = inhibition",[1]; at 25.7 µM (top of the series),1.83% (inactive)
same,max response,[1]; [9],-4.18%
same,max response,[1]; [10],-2.67%
same,Potency,[2],inactive
CN(C/C=C\c1ccccc1)Cc1cccc2ccccc12,"activity change, negative = inhibition",[1]; at 25.7 µM (top of the series),-0.644% (inactive)
same,max response,[1]; [9],-24.2%
same,max response,[1]; [10],-23.6%
same,Potency,[2],inactive
same,Potency,[3],inactive
same,Potency,[4],inactive
same,"activity, negative = inhibition","[5]; at 28.7 µM (top of the series), parasite line A",18.6% (inactive)
same,"activity, negative = inhibition","[5]; at 28.7 µM (top of the series), parasite line B",9.39% (inactive)
same,Potency,C2A,inactive
same,Potency,CP191,inactive
same,Potency,CP201,inactive
same,Potency,CP238,inactive
same,Potency,CP262,inactive
same,Potency,CP268,inactive
same,Potency,CP315,inactive
same,Potency,DFO2036,inactive
same,Potency,ECU,inactive
same,Potency,FAB9,inactive
same,Potency,PC15,inactive
same,Potency,PC49,inactive
O=C(O)[C@@H]1[C@@H]2C[C@H]3c4[nH]c5ccccc5c4CCN3C[C@@H]2CC[C@@H]1O,"activity change, negative = inhibition",[1]; at 25.7 µM (top of the series),0.95% (inactive)
same,max response,[1]; [9],-6.3%
same,max response,[1]; [10],-6.11%
same,Potency,[2],28.2 µM (active)
same,Potency,[3],inactive
same,Potency,[4],inactive
same,Potency,CP268,inactive
same,Potency,PC49,inactive
CN1CCC[C@@H](CC2c3ccccc3Sc3ccccc32)C1,"activity change, negative = inhibition",[1]; at 25.7 µM (top of the series),-5.3% (inactive)
same,max response,[1]; [9],-0.662%
same,max response,[1]; [10],-6.24%
same,Potency,[2],inactive
same,Potency,[3],inactive
same,Potency,[4],inactive
same,"activity, negative = inhibition",[5]; [11],-16.3% (inactive)
same,Potency,C2A,inactive
same,Potency,CP191,inactive
same,Potency,CP238,inactive
same,Potency,CP262,inactive
same,Potency,CP315,inactive
same,Potency,ECU,inactive
same,Potency,FAB9,inactive
same,Potency,PC49,inactive
COc1ccc(-c2cc(=O)c3c(O)cc(O)cc3o2)cc1,Potency,[6],2.51 µM (active) and 7.94 µM (active) and 3.16 µM (active)
same,Potency,[7],inactive
same,Potency,[8],inactive
same,"activity change, negative = inhibition",[1]; at 57.5 µM (top of the series),14.6% (inactive)
same,max response,[1]; [9],4.93%
same,max response,[1]; [10],23.2%
same,Potency,[2],inactive
CO[C@@H]1CC[C@@]2(C)[C@@H](CC[C@@]3(C)[C@H]2CC=C2[C@H]4CC(C)(C)[C@H](O)[C@@H](OC(C)=O)[C@]4(CO)[C@H](O)C[C@]23C)[C@@]1(C)CO (tested in a mixture with another compound),"activity change, negative = inhibition",[1]; at 25.7 µM (top of the series),0.0322% (inactive)
same,max response,[1]; [9],6.28%
same,max response,[1]; [10],7.61%
CC1(C)S[C@@H]2[C@H](NC(=O)[C@@H](N)c3ccc(O)cc3)C(=O)N2[C@H]1C(=O)O,"activity change, negative = inhibition",[1]; at 25.7 µM (top of the series),-0.615% (inactive)
same,max response,[1]; [9],-7.54%
same,max response,[1]; [10],-10.4%
same,Potency,[2],inactive
COc1ccccc1OC[C@H](O)CO,"activity change, negative = inhibition",[1]; at 25.7 µM (top of the series),-4.43% (inactive)
same,max response,[1]; [9],-24.7%
same,max response,[1]; [10],-36%
same,Potency,[2],inactive
same,Potency,[3],inactive
same,Potency,[4],inactive
same,"activity, negative = inhibition",[5]; [11],5.68% (inactive)
same,"activity, negative = inhibition","[5]; at 12.8 µM (top of the series), parasite line B",4.87% (inactive)
same,Potency,C2A,inactive
same,Potency,CP191,inactive
same,Potency,CP201,inactive
same,Potency,CP238,inactive
same,Potency,CP262,inactive
same,Potency,CP268,inactive
same,Potency,CP315,inactive
same,Potency,DFO2036,inactive
same,Potency,ECU,inactive
same,Potency,FAB9,inactive
same,Potency,PC15,inactive
same,Potency,PC49,inactive
